Paper PMC12670160, “A drug-repurposing screen of FDA- and EMA-approved drugs identifies two NF-κB inhibitors active against eumycetoma” (Journal of Antimicrobial Chemotherapy, 2025)
Structures can show the parent of a compound that is named as a salt. Where two headings read alike, the source gives them in different places. Out of some 5,300 compounds screened, about 130 (2.5%) showed an effect of 50% or more. The sample as a whole holds a higher share of strong results than the screen did.

Tested on: M. mycetomatis strain mm55
Conditions: primary screen, metabolic activity vs growth control, 96 h, 2 µM, inhibitor
[1] = Madurella mycetomatis metabolic activity at 2µM (%)

Compound	% viability [%]	% viability [1] [%]
CC/C(=C(\c1ccc(O)cc1)c1ccc(OCCN(C)C)cc1)c1ccccc1 [ONC0002197, afimoxifene]	79.17	–
Cc1cccc(-c2[nH]c(C(C)(C)C)nc2-c2ccc3c(c2)OCO3)n1 [ONC0005219, sb505124]	129	–
N#Cc1cn([C@@H]2O[C@H](CO)[C@@H](O)[C@H]2O)c2ncnc(N)c12 [ONC0003230, toyocamycin]	99.22	–
Cc1ccc(NC(=O)c2ccc(CN3CCC(N(C)C)C3)c(C(F)(F)F)c2)cc1Nc1ncc(-c2cncnc2)cn1 (stereo not shown) [ONC0004625, bafetinib inno406]	85.25	–
Clc1ccc(COC(Cn2ccnc2)c2ccc(Cl)cc2Cl)c(Cl)c1 (stereo not shown) [Miconazole nitrate]	2.05	–
CN(C)C/C=C/C(=O)Nc1ccc(C(=O)Nc2cccc(Nc3ncc(Cl)c(-c4c[nH]c5ccccc45)n3)c2)cc1 [ONC0002074, thz1]	55.81	–
O=C(O)Cc1ccc(-c2ccccc2)cc1 [ONC0005558, felbinac]	137.1	–
O=c1c2ccccc2nc2n1CCc1c-2[nH]c2ccccc12 [ONC0004955, rutaecarpine rutecarpine]	80.68	–
CC(O)c1cc(C(=O)N[C@@H](C)Cn2ccc(-c3ccc(C#N)c(Cl)c3)n2)[nH]n1 (stereo partly shown) [ONC0005059, odm201]	86.36	–
C=C1c2cccc(O)c2C(=O)C2C(=O)[C@]3(O)C(=O)C(C(N)=O)C(=O)[C@@H](N(C)C)[C@@H]3[C@@H](O)[C@H]12 (stereo partly drawn) [ONC0000687, methacycline hydrochloride]	124.6	–
CC[C@H](C)[C@H](NC(=O)[C@H](Cc1ccc(O)cc1)NC(=O)[C@@H](NC(=O)[C@H](CCCNC(=N)N)NC(=O)[C@@H](N)CC(=O)O)C(C)C)C(=O)N[C@@H](Cc1cnc[nH]1)C(=O)N1CCC[C@H]1C(=O)N[C@@H](Cc1ccccc1)C(=O)O [ONC0002134, angiotensin ii human]	79.83	–
CCn1c(-c2nonc2N)nc2cnc(Oc3cccc(NC(=O)c4ccc(OCCN5CCOCC5)cc4)c3)cc21 [ONC0002474, gsk269962]	46.2	–
CN1CCOC(c2ccccc2)c2ccccc2C1 (stereo not shown) [ONC0000697, nefopam]	116	–
CC/C(=C(/CC)c1ccc(O)cc1)c1ccc(O)cc1 [ONC0003197, diethylstilbestrol]	93.2	–
CCNCCS(=O)(=O)NC[C@@]1(c2ccccc2)SC(NC(=O)C(C)(C)C)=NN1C(=O)C(C)(C)C [ONC0000804, litronesib]	77.28	–
COc1ccc(CCCOC(Cn2ccnc2)c2ccc(OC)cc2)cc1 (stereo not shown) [ONC0000065, skf96365]	143.6	–
CS(=O)(=O)c1ccc(-c2cn3ccccc3n2)cc1 [ONC0002352, zolimidine]	42.05	–
Cc1c(C(=O)NCc2cccnc2)nn(-c2ccc(Cl)cc2Cl)c1-c1ccc(Cl)cc1 [ONC0001432, mj15]	60.06	–
Clc1ccccc1C(c1ccccc1)(c1ccccc1)n1ccnc1 [Clotrimazole]	2.944	–
[H]/N=C(/N)c1ccc(NCc2nc3cc(C(=O)N(CCC(=O)O)c4ccccn4)ccc3n2C)cc1 [ONC0004940, bibr 953 dabigatran etexilate pradaxa]	81.22	–

Compound	% viability [%]	% viability [1] [%]
O=C(C[C@H]1NCCC[C@@H]1O)Cn1cnc2cc(Br)c(Cl)cc2c1=O (racemic) [ONC0004939, halofuginone]	90.07	–
O=C(O)Cc1ccc2c(c1)C(=O)c1ccccc1CO2 [ONC0003681, isoxepac]	47.44	–
Cc1sc(C)c2c1CCC=C2c1cnc[nH]1 [ONC0000248, tcg1000]	71.17	–
CC(C)NCC(O)c1ccc([N+](=O)[O-])cc1 (stereo not shown) [ONC0002319, nifenalol]	49.56	–
CC(C)(C)c1ccc(S(=O)(=O)/C=C/C#N)cc1 [bay117085]	1.843	–
CSCC[C@H](N)C(=O)O [ONC0005517, lmethionine]	–	102.8
Cc1ncc(C[n+]2csc(CCO[P@](=O)(O)OP(=O)(O)O)c2C)c(N)n1 [ONC0002796, thiamine pyrophosphate chloride]	94.34	–
C[C@H](N)[C@H](O)c1cccc(O)c1 [ONC0003110, metaraminol bitartrate]	76.38	–
COC(=O)N[C@H](C(=O)N1CC2(CC2)C[C@H]1c1ncc(-c2ccc3c(c2)C(F)(F)c2cc(-c4ccc5nc([C@@H]6[C@H]7CC[C@H](C7)N6C(=O)[C@@H](NC(=O)OC)C(C)C)[nH]c5c4)ccc2-3)[nH]1)C(C)C [ONC0001967, ledipasvir]	73.81	–
C[C@@]1(c2nc3c(C(N)=O)cccc3[nH]2)CCCN1 [ONC0004676, abt888 veliparib]	121	–
Clc1ccc(CSC(Cn2ccnc2)c2ccc(Cl)cc2Cl)cc1 (stereo not shown) [ONC0000678, sulconazole nitrate]	120.3	–
COc1ccc(-c2cnc3c(-c4cccc5ncccc45)cnn3c2)cc1 [ONC0002277, chr6494]	–	84.04
Nc1ccn([C@@H]2O[C@@](CO)(CCl)[C@@H](O)[C@H]2F)c(=O)n1 [ONC0000939, als8112]	44.91	–
Cc1cccc(NC(=O)N[C@@H]2N=C(c3ccccc3)c3ccccc3N(CC(=O)c3ccccc3C)C2=O)c1 [ONC0005568, ym022]	88.21	–
COc1cc(N)c(Cl)cc1C(=O)N[C@@H]1CCN(CCCOc2ccc(F)cc2)C[C@@H]1OC (racemic) [ONC0002671, cisapride]	79.76	–
O=C(Nc1cc(C(F)(F)F)cc(C(F)(F)F)c1)c1cc(Cl)ccc1O [IKK2 inhibitor V (IMD-0354), IMD-0354]	2.589	–
CCOc1cc(C(C)(C)C)ccc1C1=NC(C)(c2ccc(Cl)cc2)C(C)(c2ccc(Cl)cc2)N1C(=O)N1CCN(CCCS(C)(=O)=O)CC1 (stereo not shown) [ONC0004446, rg7112 ro5045337]	112.9	–
CS(=O)(=O)c1ccc(-c2cnc(N)c(C(=O)Nc3ccccc3)n2)cc1 [ONC0004547, ve821]	76.73	–
C[C@]12CC[C@@H]3c4ccc(O)cc4CC[C@H]3[C@@H]1CC[C@@H]2O [ONC0000707, estradiol]	85.31	–
CCCCC(F)(F)C(=O)CC[C@H]1[C@H](O)CC(=O)[C@@H]1CCCCCCC(=O)O [ONC0004918, lubiprostone]	115.4	–
